For two sequences, binding signal results are on record in PMC7862700, “An all-to-all approach to the identification of sequence-specific readers for epigenetic DNA modifications on cytosine”.

Test in all cases: DAPPL (digital affinity profiling via proximity ligation, sequencing); 10 mM Tris-HCl pH 7.5, 50 mM NaCl, 1 mM DTT, 4% glycerol, room temperature, 30 min; GST-TFs on glutathione beads, 16-mer random dsDNA library, 0.1% formaldehyde crosslink after washing; high values mean tight binding
One assay concerns the target T1, FLI1 (Homo sapiens, UniProt Q01543 1-452).
T1 sequence: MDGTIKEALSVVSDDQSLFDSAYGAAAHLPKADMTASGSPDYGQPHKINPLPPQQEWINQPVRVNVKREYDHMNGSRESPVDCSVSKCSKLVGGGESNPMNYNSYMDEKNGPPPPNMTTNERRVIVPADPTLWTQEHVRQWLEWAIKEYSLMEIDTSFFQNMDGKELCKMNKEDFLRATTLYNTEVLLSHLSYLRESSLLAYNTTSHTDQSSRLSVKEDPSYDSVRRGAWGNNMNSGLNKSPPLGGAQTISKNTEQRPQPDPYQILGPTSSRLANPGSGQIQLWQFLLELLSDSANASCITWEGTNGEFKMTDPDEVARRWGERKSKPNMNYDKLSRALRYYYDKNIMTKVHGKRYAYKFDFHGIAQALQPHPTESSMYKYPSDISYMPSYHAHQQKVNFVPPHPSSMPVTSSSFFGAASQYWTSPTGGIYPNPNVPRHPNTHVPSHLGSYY
The following applies: protein: recombinant; tags: N-terminal GST; dsDNA, one strand shown. Put shortly:
(§1)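 Each value of binding signal is a hexamer's read frequency for a factor divided by the same hexamer's frequency in the tag-only sample. Barcoded, bead-captured GST fusions of human transcription factors made in yeast were pooled with that sample and incubated with 200 nmole of a random double-stranded 16-mer DNA library in Tris/NaCl/DTT/glycerol buffer at room temperature for 30 min. Washing, 0.1% formaldehyde crosslinking, proximity ligation, PCR and Illumina NextSeq500 sequencing followed.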

In a further assay the target is T2, ELK1 (Homo sapiens, UniProt P19419 1-428).
T2 sequence: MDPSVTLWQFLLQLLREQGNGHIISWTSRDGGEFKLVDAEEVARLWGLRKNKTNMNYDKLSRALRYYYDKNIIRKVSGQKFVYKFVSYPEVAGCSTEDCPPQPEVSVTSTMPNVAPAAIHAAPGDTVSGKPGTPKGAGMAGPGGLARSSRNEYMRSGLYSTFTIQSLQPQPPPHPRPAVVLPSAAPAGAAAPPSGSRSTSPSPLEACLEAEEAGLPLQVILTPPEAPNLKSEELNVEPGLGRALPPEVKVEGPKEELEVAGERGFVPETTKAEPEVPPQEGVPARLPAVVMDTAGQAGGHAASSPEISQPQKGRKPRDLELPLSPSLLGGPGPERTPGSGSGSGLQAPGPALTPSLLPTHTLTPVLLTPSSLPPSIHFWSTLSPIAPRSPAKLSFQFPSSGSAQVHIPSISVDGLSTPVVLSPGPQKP
The following applies: protein: recombinant; tags: N-terminal GST; dsDNA, one strand shown. Summed up: as §1

The next assay deals with T3, GABPA (Homo sapiens, UniProt Q06546 1-454).
T3 sequence: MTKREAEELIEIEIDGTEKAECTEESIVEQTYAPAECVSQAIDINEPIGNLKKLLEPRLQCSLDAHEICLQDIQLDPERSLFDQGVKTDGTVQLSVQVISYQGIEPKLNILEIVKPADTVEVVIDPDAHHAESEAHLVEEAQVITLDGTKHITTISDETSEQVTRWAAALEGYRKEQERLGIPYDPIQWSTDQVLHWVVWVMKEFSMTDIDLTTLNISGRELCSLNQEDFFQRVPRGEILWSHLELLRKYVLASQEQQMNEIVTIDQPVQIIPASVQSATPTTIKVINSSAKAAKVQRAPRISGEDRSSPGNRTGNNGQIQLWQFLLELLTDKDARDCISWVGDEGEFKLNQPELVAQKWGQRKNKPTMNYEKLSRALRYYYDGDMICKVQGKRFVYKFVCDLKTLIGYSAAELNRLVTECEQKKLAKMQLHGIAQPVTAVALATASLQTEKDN
The following applies: protein: recombinant; tags: N-terminal GST; dsDNA, one strand shown. Summed up: as §1

Another assay concerns the target ELF1 (Homo sapiens, UniProt P32519 1-619). The settings on record: protein: recombinant; tags: N-terminal GST; dsDNA, one strand shown. Summed up: as §1
A further assay concerns the target T4, EHF (Homo sapiens, UniProt Q9NZC4 1-300).
T4 sequence: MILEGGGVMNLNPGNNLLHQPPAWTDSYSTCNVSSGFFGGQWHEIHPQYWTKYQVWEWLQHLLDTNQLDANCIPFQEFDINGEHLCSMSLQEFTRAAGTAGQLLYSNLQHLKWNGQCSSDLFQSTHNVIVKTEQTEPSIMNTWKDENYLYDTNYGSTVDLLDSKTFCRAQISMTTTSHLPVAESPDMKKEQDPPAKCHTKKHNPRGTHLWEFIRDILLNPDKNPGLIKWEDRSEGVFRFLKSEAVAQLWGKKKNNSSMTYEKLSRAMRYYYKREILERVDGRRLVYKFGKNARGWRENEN
The settings on record: protein: recombinant; tags: N-terminal GST; dsDNA, one strand shown. Put shortly: as §1

A further assay has as its target SPI1 (Homo sapiens, UniProt P17947 1-270). The following applies: protein: recombinant; tags: N-terminal GST; dsDNA, one strand shown. Summed up:
as §1

The target of another assay is SPIB (Homo sapiens, UniProt Q01892 1-262). The following applies: protein: recombinant; tags: N-terminal GST; dsDNA, one strand shown. Put shortly:
as §1

Another assay deals with T5, FEV (Homo sapiens, UniProt Q99581 1-238).
T5 sequence: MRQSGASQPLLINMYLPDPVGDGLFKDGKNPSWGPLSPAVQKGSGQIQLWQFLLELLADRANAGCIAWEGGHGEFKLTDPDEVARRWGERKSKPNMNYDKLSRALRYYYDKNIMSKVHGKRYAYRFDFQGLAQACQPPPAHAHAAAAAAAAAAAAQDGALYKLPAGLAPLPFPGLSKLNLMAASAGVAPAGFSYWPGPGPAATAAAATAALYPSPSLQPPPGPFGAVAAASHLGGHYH
The settings on record: protein: recombinant; tags: N-terminal GST; dsDNA, one strand shown. Put shortly: as §1

For the next assay, the target named is ETV5 (Homo sapiens, UniProt P41161 1-510). The following applies: protein: recombinant; tags: N-terminal GST; dsDNA, one strand shown. Put shortly:
as §1

The target in another assay is HSF1 (Homo sapiens, UniProt Q00613 1-529). The following applies: protein: recombinant; tags: N-terminal GST; chain copies: 3; dsDNA, one strand shown. Put shortly:
as §1

The next assay deals with ELF4 (Homo sapiens, UniProt Q99607 1-663). The following applies: protein: recombinant; tags: N-terminal GST; dsDNA, one strand shown. Summed up: as §1
Another assay addresses T6, ELK4 (Homo sapiens, UniProt P28324-2 1-405).
T6 sequence: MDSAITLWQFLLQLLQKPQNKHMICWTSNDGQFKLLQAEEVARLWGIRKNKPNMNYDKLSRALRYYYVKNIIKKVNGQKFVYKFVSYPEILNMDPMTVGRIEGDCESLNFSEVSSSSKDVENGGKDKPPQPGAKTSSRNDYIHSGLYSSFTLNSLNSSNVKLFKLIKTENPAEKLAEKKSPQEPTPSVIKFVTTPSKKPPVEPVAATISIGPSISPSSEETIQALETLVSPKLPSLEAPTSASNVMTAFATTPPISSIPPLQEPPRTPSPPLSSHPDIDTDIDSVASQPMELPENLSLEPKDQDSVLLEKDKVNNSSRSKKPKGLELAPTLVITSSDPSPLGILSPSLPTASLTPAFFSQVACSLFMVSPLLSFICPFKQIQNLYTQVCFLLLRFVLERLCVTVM
The following applies: protein: recombinant; tags: N-terminal GST; dsDNA, one strand shown. Summed up: as §1

In another assay the target is T7, ETV2 (Homo sapiens, UniProt O00321 1-342).
T7 sequence: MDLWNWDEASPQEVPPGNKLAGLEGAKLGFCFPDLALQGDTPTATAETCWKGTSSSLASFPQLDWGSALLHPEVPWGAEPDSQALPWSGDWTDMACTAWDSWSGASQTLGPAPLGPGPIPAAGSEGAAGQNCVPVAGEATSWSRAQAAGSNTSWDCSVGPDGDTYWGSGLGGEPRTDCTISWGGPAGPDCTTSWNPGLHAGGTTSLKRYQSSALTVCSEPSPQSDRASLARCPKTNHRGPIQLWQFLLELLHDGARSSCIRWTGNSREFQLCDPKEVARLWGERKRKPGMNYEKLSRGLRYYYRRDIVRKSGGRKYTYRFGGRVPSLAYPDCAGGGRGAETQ
The settings on record: protein: recombinant; tags: N-terminal GST; dsDNA, one strand shown. Put shortly: as §1

A further assay has as its target CRX (Homo sapiens, UniProt O43186 1-299). The following applies: protein: recombinant; tags: N-terminal GST; dsDNA, one strand shown. Put shortly: as §1
The next assay has as its target ETV1 (Homo sapiens, UniProt P50549 1-477). The settings on record: protein: recombinant; tags: N-terminal GST; dsDNA, one strand shown. Summed up:
as §1

A further assay deals with T8, ELK3 (Homo sapiens, UniProt P41970 1-407).
T8 sequence: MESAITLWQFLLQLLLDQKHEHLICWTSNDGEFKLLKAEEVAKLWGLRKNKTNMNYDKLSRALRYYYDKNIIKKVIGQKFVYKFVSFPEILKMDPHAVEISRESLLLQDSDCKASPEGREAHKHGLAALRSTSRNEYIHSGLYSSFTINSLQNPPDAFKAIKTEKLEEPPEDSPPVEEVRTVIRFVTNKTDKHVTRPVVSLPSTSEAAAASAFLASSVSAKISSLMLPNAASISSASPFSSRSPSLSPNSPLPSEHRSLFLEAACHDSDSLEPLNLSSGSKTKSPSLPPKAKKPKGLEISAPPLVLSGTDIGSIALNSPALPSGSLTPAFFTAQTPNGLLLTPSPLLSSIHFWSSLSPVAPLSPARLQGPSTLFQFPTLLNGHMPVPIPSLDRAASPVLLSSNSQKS
The following applies: protein: recombinant; tags: N-terminal GST; dsDNA, one strand shown. Put shortly:
as §1

The next assay concerns the target T9, ELF3 (Homo sapiens, UniProt P78545 1-371).
T9 sequence: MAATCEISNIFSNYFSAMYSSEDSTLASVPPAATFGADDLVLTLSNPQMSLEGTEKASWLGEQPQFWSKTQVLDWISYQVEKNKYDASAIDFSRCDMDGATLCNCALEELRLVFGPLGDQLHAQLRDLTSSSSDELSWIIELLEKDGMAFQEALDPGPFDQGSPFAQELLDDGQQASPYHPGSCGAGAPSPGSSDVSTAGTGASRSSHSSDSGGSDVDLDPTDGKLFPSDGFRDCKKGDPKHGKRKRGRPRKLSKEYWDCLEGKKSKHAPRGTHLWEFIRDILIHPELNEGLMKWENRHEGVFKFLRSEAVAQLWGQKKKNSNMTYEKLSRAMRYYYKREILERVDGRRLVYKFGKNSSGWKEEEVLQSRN
The settings on record: protein: recombinant; tags: N-terminal GST; dsDNA, one strand shown. Put shortly: as §1

Chain of ETV5 (P41161 whole entry): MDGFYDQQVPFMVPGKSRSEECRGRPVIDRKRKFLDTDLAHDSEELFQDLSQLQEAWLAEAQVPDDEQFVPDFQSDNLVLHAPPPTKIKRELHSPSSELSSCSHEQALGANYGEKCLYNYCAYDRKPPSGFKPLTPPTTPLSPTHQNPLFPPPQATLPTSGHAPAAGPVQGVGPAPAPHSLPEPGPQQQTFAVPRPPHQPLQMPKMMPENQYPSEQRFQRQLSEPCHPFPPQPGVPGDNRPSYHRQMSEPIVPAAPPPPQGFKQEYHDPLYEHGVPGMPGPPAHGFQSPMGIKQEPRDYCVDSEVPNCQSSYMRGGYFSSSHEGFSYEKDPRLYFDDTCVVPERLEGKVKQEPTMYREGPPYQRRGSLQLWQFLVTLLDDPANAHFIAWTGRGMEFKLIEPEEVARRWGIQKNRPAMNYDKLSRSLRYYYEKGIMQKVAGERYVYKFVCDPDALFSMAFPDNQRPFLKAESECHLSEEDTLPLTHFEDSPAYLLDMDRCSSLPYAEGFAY
Chain of ELF1 (P32519 whole entry): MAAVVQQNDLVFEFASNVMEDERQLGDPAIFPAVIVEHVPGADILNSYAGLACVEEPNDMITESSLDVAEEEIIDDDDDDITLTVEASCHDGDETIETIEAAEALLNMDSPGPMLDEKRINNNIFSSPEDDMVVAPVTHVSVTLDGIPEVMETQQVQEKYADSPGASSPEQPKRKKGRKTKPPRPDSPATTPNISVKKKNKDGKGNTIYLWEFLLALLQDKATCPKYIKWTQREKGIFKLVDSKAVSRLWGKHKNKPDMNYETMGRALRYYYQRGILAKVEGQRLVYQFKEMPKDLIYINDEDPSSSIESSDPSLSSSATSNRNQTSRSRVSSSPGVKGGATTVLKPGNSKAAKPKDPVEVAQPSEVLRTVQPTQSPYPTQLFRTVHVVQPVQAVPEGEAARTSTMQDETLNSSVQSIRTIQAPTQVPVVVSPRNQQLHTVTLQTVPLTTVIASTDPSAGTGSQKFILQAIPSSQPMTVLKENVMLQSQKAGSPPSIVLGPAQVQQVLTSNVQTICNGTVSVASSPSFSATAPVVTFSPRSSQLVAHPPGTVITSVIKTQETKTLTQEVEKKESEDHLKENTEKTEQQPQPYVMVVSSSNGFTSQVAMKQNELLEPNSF
Chain of CRX (O43186 whole entry): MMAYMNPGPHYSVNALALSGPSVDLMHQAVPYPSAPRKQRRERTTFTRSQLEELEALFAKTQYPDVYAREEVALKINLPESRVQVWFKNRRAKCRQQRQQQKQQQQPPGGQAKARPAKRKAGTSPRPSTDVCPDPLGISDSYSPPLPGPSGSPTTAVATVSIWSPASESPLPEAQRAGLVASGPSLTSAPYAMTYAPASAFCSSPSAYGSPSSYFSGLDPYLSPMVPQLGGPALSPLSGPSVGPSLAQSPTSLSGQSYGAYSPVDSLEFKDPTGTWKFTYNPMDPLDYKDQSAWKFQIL
Chain of HSF1 (Q00613 whole entry): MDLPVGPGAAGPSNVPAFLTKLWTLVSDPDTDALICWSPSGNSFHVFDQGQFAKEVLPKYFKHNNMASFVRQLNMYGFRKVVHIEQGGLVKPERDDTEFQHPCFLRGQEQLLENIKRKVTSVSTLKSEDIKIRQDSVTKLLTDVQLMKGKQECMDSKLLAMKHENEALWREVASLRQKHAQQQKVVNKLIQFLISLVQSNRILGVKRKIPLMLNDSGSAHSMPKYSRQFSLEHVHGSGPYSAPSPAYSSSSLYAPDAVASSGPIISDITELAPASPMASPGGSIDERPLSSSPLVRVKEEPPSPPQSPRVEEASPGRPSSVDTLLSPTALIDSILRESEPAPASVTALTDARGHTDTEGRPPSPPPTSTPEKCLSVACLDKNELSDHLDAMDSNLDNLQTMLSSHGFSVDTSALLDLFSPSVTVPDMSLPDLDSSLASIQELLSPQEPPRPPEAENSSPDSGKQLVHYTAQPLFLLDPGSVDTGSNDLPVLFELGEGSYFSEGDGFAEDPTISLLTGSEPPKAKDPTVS
Chain of SPIB (Q01892 whole entry): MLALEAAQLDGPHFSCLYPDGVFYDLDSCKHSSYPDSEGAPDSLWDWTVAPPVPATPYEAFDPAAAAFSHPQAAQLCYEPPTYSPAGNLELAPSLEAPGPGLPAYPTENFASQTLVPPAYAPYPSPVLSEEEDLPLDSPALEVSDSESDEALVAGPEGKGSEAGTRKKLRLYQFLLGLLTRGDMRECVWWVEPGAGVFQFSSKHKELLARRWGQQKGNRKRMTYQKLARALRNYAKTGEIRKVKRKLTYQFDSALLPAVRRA
Chain of ETV1 (P50549 whole entry): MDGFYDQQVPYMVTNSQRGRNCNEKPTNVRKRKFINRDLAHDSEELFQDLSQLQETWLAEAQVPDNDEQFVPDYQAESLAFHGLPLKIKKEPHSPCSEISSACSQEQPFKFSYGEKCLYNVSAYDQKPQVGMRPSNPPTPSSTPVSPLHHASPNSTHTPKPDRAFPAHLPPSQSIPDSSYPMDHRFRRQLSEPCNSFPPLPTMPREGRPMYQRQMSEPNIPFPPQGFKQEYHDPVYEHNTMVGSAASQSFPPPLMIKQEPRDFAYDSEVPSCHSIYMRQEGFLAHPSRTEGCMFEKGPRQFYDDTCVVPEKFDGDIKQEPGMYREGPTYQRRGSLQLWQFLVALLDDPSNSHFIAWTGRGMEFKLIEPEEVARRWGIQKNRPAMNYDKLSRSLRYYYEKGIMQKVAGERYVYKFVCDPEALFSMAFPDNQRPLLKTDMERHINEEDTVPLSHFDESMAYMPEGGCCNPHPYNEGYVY
Chain of ELF4 (Q99607 whole entry): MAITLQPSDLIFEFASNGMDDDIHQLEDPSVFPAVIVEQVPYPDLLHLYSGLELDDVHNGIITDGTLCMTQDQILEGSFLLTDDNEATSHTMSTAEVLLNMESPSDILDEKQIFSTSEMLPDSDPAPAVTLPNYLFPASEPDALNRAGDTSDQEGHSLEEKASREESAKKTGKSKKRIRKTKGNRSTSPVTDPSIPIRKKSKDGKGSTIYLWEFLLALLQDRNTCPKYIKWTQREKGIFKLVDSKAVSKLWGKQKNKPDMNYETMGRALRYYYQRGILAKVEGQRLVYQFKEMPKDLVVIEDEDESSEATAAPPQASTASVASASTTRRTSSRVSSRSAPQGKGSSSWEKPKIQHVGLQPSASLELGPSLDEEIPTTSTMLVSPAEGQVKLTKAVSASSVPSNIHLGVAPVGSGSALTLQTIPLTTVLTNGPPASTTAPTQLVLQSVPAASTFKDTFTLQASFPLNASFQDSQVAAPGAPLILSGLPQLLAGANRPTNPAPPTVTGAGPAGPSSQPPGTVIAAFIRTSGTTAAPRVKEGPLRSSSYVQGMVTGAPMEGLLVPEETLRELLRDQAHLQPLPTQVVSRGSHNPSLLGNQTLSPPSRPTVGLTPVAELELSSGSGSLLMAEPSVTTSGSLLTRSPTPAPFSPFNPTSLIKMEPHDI

As for AGATAA, the binding signal in the assay with FLI1 was 1.09 fold enrichment (6-mer frequency, TF over GST control); with ELK1, 1.07 fold enrichment (6-mer frequency, TF over GST control); with GABPA, 1.09 fold enrichment (6-mer frequency, TF over GST control); with ELF1, 1.01 fold enrichment (6-mer frequency, TF over GST control); with EHF it was 1.03 fold enrichment (6-mer frequency, TF over GST control); with SPI1, 1.01 fold enrichment (6-mer frequency, TF over GST control). For the same sequence, the binding signal with SPIB was 1.12 fold enrichment (6-mer frequency, TF over GST control); with FEV, 1.01 fold enrichment (6-mer frequency, TF over GST control); with ETV5, 1.01 fold enrichment (6-mer frequency, TF over GST control); with HSF1 it was 1.68 fold enrichment (6-mer frequency, TF over GST control); with ELF4 it was 1.09 fold enrichment (6-mer frequency, TF over GST control); with ELK4, 1.08 fold enrichment (6-mer frequency, TF over GST control). In addition, the binding signal with ETV2 was 1.17 fold enrichment (6-mer frequency, TF over GST control); in the assay with CRX it was 2 fold enrichment (6-mer frequency, TF over GST control); in the assay with ETV1, 1.04 fold enrichment (6-mer frequency, TF over GST control).
Consider TAGTGC, for which the binding signal with FLI1 is 1.05 fold enrichment (6-mer frequency, TF over GST control); in the assay with ELK1 it was 1.02 fold enrichment (6-mer frequency, TF over GST control); with GABPA, 1.12 fold enrichment (6-mer frequency, TF over GST control); with ELF1, 1.1 fold enrichment (6-mer frequency, TF over GST control); with SPI1, 1.05 fold enrichment (6-mer frequency, TF over GST control); with SPIB, 1.03 fold enrichment (6-mer frequency, TF over GST control). The binding signal is 1.07 fold enrichment (6-mer frequency, TF over GST control) with ELK3; 1.02 fold enrichment (6-mer frequency, TF over GST control) in the assay with FEV; 1.08 fold enrichment (6-mer frequency, TF over GST control) with ETV5; 1.02 fold enrichment (6-mer frequency, TF over GST control) with HSF1; 1.04 fold enrichment (6-mer frequency, TF over GST control) with ELK4; 1.02 fold enrichment (6-mer frequency, TF over GST control) with ETV2. The binding signal is 1.03 fold enrichment (6-mer frequency, TF over GST control) with ELF3; 1.16 fold enrichment (6-mer frequency, TF over GST control) in the assay with CRX; 1.09 fold enrichment (6-mer frequency, TF over GST control) with ETV1.
